Inconclusive results are not listed. The source made the active and inactive calls. The calls were made as follows: active = hit-call score of the fitted dose curve at least 0.9, where 1 is the maximum; inactive = score below 0.9.
These compounds were tested against human BTK TK Kinase, BTK (gene 695) (UniProt Q06187) (assay: ERF_TW_ENZ_hBTK: Eurofins (ERF) Enzymatic Radiometric [10 uM ATP] LeadHunter Assay for human BTK TK Kinase).
Protocol: ERF_TW_ENZ_hBTK is a biochemical, single-readout assay that uses extracted gene-proteins in a cell-free assay. Measurements were taken 0.5 hour after chemical dosing in a 96-well plate. See BTK Human TK Kinase Enzymatic Radiometric Assay [10 uM ATP], Panlabs.ERF_TW_ENZ_hBTK is an assay component calculated from the ERF_TW_ENZ_hBTK assay. It is designed to measure enzyme activity using a type of enzyme reporter as detected by scintillation counting with radiometry technology.Data from the assay component ERF_TW_ENZ_hBTK was analyzed at the assay endpoint, ERF_TW_ENZ_hBTK, in the positive analysis fitting direction relative to DMSO as the negative control and baseline of activity. Using a type of enzyme reporter, loss-of-signal activity can be used to understand changes in enzymatic activity as they relate to gene BTK. To generalize the intended target to other relatable targets, this assay endpoint is annotated to the kinase intended target family, where the subfamily is tyrosine kinase (tk).
Human recombinant protein kinase BTK expressed in insect Sf21 cells is used. Test compound and/or vehicle is preincubated with 200 ng/ml enzymedouble dagger in modified HEPES buffer pH 7.4 for 15 minutes at 37C. […] An aliquot is removed and counted to determine the amount of [32P]Poly(Glu:Tyr) formed. […]

Chain of human BTK TK Kinase, BTK (gene 695) (Q06187 whole entry, looked up): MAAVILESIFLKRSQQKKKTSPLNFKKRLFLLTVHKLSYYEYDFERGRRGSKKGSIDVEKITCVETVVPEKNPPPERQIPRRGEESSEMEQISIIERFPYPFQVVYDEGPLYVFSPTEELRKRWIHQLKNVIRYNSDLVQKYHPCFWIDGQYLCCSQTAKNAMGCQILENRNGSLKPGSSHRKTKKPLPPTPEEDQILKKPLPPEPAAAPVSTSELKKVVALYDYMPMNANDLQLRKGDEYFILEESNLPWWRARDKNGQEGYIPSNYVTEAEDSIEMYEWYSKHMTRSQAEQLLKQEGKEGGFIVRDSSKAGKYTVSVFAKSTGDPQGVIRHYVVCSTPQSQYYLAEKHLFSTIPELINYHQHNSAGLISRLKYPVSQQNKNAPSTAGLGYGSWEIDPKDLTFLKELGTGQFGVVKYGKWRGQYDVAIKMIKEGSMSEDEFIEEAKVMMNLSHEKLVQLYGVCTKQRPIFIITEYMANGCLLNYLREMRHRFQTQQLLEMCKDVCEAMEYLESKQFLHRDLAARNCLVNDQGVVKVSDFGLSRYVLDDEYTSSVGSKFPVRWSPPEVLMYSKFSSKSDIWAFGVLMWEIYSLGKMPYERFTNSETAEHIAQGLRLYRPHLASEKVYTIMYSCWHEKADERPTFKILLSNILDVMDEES

| Compound | AC50 |
| --- | --- |
| O=C(/C=C/c1ccc(O)cc1)CC(=O)/C=C/c1ccc(O)cc1 | 6.13 µM (active) |
